Wnt bcat act = Wnt/beta-catenin pathway activators, primary screen, cell-based, plate reader, single point. Wnt/beta-catenin reporter cell assay, activator. activation, % at 9.35 µM. 300,000 tested, 1.2% active. AID 743398, 2014; in the data active = activation above about 30%, passing the limit was not always enough; inconclusive = no clear call, values can overlap the other calls;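 note: 0% = neutral control wells and 100% = positive control wells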
GSIS activator = GLuc luminescence reporter in INS-1E cells, primary screen for activators of glucose-dependent secretion of insulin; INS-1E GLuc reporter insulin secretion, 2-3 h; activation, % at 16.6 µM; 370,000 tested, 0.61% active;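 active = lowest replicate activation of at least 40%, so every replicate reaches that level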;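 note: 0% = median of neutral control wells and 100% = median of IBMX positive control wells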
MITF TRPM1 HTS = activators of MITF-driven TRPM1 promoter reporter, primary screen, cell-based, SK-MEL-5, luciferase, single point; SK-MEL-5 TRPM1-promoter luciferase, 24 h; % of positive control, neutral wells = 0; 300,000 tested, 0.75% active; AID 588334, 2011; activation, % at 12.5 µM;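 active = mean activation of at least 80% with every replicate also reaching 80%; inconclusive = mean reaches 80% but some replicate falls short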;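 note: 0% = neutral control wells and 100% = parthenolide positive control wells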
miR-122 sensor = miR-122 Renilla sensor signal increase in Huh7, primary screen, miR-122 inhibitor project, cell-based, single point, plate reader | activation (reporter increase), % at 12.5 µM | Huh7 miR-122 Renilla luciferase sensor, 48 h; neutral wells = 0, positive control = 100 | 340,000 tested, 0.3% active;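 active = mean replicate activation score at least 90 and every replicate individually at or above 90; inconclusive = only one of the two criteria met; inactive = neither criterion met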;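 note: higher luciferase means less miR-122 activity so hits act as miR-122 inhibitors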
NSD2 HMT inh = NSD2 histone methyltransferase inhibitors, primary screen, biochemical, AlphaScreen, single concentration, set 2; Histone-lysine N-methyltransferase NSD2 (Homo sapiens), O96028; NSD2 peptide methylation, 120 min; inhibition, % at 12.5 µM; 310,000 tested, 0.54% active
Dyrk1A ADPGlo = rat Dyrk1A kinase inhibitors, primary screen, biochemical, single point, plate reader; Dual specificity tyrosine-phosphorylation-regulated kinase 1A (Rattus norvegicus), Q63470; ADP-Glo luminescence, NFATc1 peptide; inhibition, % at 12.5 µM; 310,000 tested, 0.43% active; AID 504441, 2011;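 note: plate controls were vehicle with enzyme for no effect and no enzyme for full effect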
Starred values were filed as active, the others as inactive; ? = inconclusive; . = no result given; [ ] = another dose, or the depositor's remark. In the library only some 2.4% were active in any assay of this set; here they are far more common. Cut-off read from the data, not from the text of the source, unless noted: active = inhibition above about 50%; inactive = the rest.

SMILES	Wnt bcat act	GSIS activator	MITF TRPM1 HTS	miR-122 sensor	NSD2 HMT inh	Dyrk1A ADPGlo
COc1ccc2c3c(n(C)c2c1)[C@H](CO)N(Cc1ccc2c(c1)OCO2)CC31CCN(C(=O)C2CC2)CC1	.	-27	.	.	.	.
O=C(Nc1cccc([N+](=O)[O-])c1)c1ccc2c(c1)OCCO2	47*	8	62	-6	1	1
O=C(O)c1cccc(N/N=C/C2=C(Cl)c3cc(Cl)ccc3SC2)c1	40*	-20	36	.	5	13
O=c1cc(-c2ccc(O)cc2)oc2ccc3ccccc3c12	-14	-14	-83	.	-3	.
C[C@@H]1CN([C@H](C)CO)C(=O)Cc2cc(NS(=O)(=O)c3ccccc3)ccc2O[C@H]1CN(C)C(=O)Nc1ccc(F)cc1	.	5	.	-2[16.7 µM]	.	.
Cc1cccc(CSc2nnnn2-c2ccccc2)c1	.	-16	-3	14	-17	-12
COC(=O)c1ccc(COc2ccc(C)cc2[N+](=O)[O-])o1	36*	4	.	1	1	.
Cc1ccc(Nc2nc(N)nc(-c3oc4ccccc4c3C)n2)cc1	.	.	14	.	.	4
CC(C)c1ccc(NC(=O)c2ccccc2NC(=O)C2CC=CCC2C(=O)O)cc1 (centres undefined)	15	-11	47	-6	-1	1
CCCc1cc(C(=O)Nc2ccc(CC)cc2)no1	39*	3	159*	0	.	-6
C=C1C(=O)[C@]23C[C@H]1CC[C@H]2[C@]1(C)[C@@H](OC(C)=O)CC[C@@](C)(C(=O)O)[C@H]1C[C@@H]3O	-15	84*	.	7	.	.
C=CCSc1cc(C)nc2c(-c3ccccc3)cnn12	33*	.	12	.	-2	-4
C(=C\c1ccccc1)/C=N/Nc1nc2ccccc2s1	?	-7	101*	9	-3	-3
COc1ccc(C=NNc2nc3ccccc3s2)cc1	-1	14	-8	.	-1	0
O=C(Oc1c(CN2CCOCC2)cc(Cl)c2cccnc12)c1cccs1	47*	-13	-71	-9	7	0
C[C@@H]1CN([C@@H](C)CO)C(=O)c2cc(NC(=O)CCCN(C)C)ccc2O[C@@H]1CN(C)S(=O)(=O)c1ccc(F)cc1	.	24	.	2[16.7 µM]	.	.
Brc1ccc(-n2cnc(-c3ccccc3)c2)cc1	45*	-17	45	11	-3	1
COc1cccc(-c2ccc3c(c2)[C@H]2[C@H](CCN2C(=O)c2ccc(F)cc2)[C@H](CO)N3)c1	.	-2	.	-7[16.7 µM]	.	.
Cn1c(NC(=O)/C=C/c2ccccc2)cc(=O)n(C)c1=O	61*	38	1	13	0	.
CO[C@H]1CN(C)C(=O)c2cc(NC(=O)c3ccccc3)ccc2OC[C@@H](C)N(C(C)=O)C[C@H]1C	.	4	.	-2[16.7 µM]	.	.
O=C1CCCC2=C1C(c1ccc(Cl)cc1)n1c(s/c(=C\c3ccc4ccncc4c3)c1=O)=N2 (centres undefined)	36*	-15	2	.	1	2
CCN(CC)S(=O)(=O)c1cc(NS(=O)(=O)c2cccc(Cl)c2)ccc1C	9	-32	-1	254*	28	-6
O=C(C[C@@H]1CC[C@@H]2[C@H](COC[C@@H](O)CN2Cc2cc(F)cc(F)c2)O1)NC1CCC1	.	-4	.	-2[16.7 µM]	.	.
COCC(=O)N1C[C@H](C)[C@@H](OC)CN(C)C(=O)c2cc(NC(=O)c3ccc(F)cc3)ccc2OC[C@@H]1C	.	-1	.	0[16.7 µM]	.	.
COc1ccc(CN(C)C(=O)Cn2cc(C)c(=O)[nH]c2=O)cc1OC	-2	44*	5	-5	.	.
SMILES	Wnt bcat act	GSIS activator	MITF TRPM1 HTS	miR-122 sensor	NSD2 HMT inh	Dyrk1A ADPGlo
CCC(=O)NCCc1nc2cc(NC(=O)c3ccc(OC)cc3)ccc2n1C	.	12	46	-2	1	-3
O=[N+]([O-])c1ccc(NN=Cc2ccc(O)cc2)nc1	67*	.	44	.	-5	5
CN(c1ccccc1)c1nc(N)c(C#N)c(CC#N)c1C#N	-54	66*	-15	-6	1	-7
O=C(c1ccc(Cl)s1)N1CCc2ccccc21	.	.	67	11	-6	-2
O=C(c1ccc(S(=O)(=O)N2CCOCC2)cc1)N(c1ccccc1)C1C=CS(=O)(=O)C1 (centres undefined)	.	.	-4	-5	5	-4
Cc1nn(C(=O)c2cccs2)c(N)c1-c1ccccc1	47*	-25	90*	3	.	1
CC(=O)N(C)C[C@H]1Oc2cc(C3=CCCCC3)ccc2S(=O)(=O)N([C@H](C)CO)C[C@@H]1C	.	-2	.	1[16.7 µM]	.	.
O=C(C[C@@H]1C[C@@H]2c3cc(NC(=O)C4CCC4)ccc3O[C@@H]2[C@@H](CO)O1)NCCc1ccccc1	.	8	.	-1[16.7 µM]	.	.
CCCCCn1c(SC(C)C(C)=O)nc2c1c(=O)[nH]c(=O)n2C (centres undefined)	13	73*	.	-11	.	3
CO[C@H]1CN(C)C(=O)c2ccc(NC(=O)C3CCCC3)cc2OC[C@@H](C)N(CC2CC2)C[C@@H]1C	.	4	.	.	.	.
COc1cccc(C(=O)Nc2ccc(C(=O)O)cc2)c1	.	-9	6	113*	-1	3
CC(=O)N1CC2(C1)[C@@H](c1ccc(-c3cccc(F)c3)cc1)[C@@H](CO)N2CC1CCCC1	.	-21	.	.	.	.
Cc1ccc(S(=O)(=O)Nc2cccc3c2O[C@@H](CN(C)C(=O)Nc2c(C)noc2C)[C@H](C)CN([C@@H](C)CO)C3=O)cc1	.	6	.	3[16.7 µM]	.	.
CCSc1nc2c(c(=O)[nH]1)C(c1ccc(C)cc1)C1=C(CCCC1=O)N2 (centres undefined)	7	8	0	.	-7	-6
Cc1ccc(-n2nnnc2SCC(=O)N2c3ccccc3NC(=O)C2(C)C)cc1	.	.	.	160*	0	-7
CCOc1nc(N2CCOCC2)nc(C)c1[N+](=O)[O-]	33*	9	-6	-9	2	0
CNC1=C(N(C(C)=O)c2ccc(Br)cc2)C(=O)c2ccccc2C1=O	-22	-29	-106	.	100*	11
COc1ccc(N2C(=S)NC3N2C(=S)NC3(C)c2ccccc2)cc1 (centres undefined)	65*	5	34	.	5	4
COc1ccc(Nc2nc(-c3ccc(OC)cc3)c(CCC(=O)O)s2)cc1	2	-2	-2	3	5	.
CCC(=O)Nc1ccc(C(=O)Nc2cccc(C)n2)cc1	30	14	66	218*	1	-1
CC(=O)c1cccc(NC(=O)c2ccc(-c3ccccc3[N+](=O)[O-])o2)c1	109*	-16	26	4	0	12
Cc1cc(C(=O)Nc2cccc(C(=O)O)c2)c(C)o1	.	0	-6	-19	0	-103
COc1ccc(C2=Nc3ccccc3N(C(=O)c3ccc4ncccc4c3)C2C(=O)NC(C)(C)C)cc1 (centres undefined)	34*	33	.	.	.	.

Screening results deposited in PubChem by Broad Institute.
